Tests used:
Assay in all cases: PBM binding z-score (relative to random genomic background probes); higher = stronger binding; sequences stand for … in GC…GCGATTGACAGCGTAGAATGAAGG
[1] = system: RARb homodimer (NR concentration 270 nM)
Method in brief: (§1)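 Binding z-scores take random background probes as their reference. They come from custom Agilent 4×180K protein-binding microarrays incubated 1 h with ligand-free nuclear receptor dimers, with antibodies against each partner (one per run) detecting binding. Scanned fluorescence was regression-normalized.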

[2] = system: RARg:RXRa (NR concentration 270 nM, RXRa partner concentration 90 nM)
Method in brief: as §1

[3] = system: RARg homodimer (NR concentration 270 nM)
Method in brief: as §1

[4] = system: RXRa DBDmut IVT, anti-RXR (DBD mutation: RXRa K156A/R161A, NR concentration 90 nM)
Method in brief: as §1

[5] = system: RXRa homodimer (NR concentration 180 nM)
Method in brief: as §1

[6] = system: THRa:RXRa (NR concentration 90 nM, RXRa partner concentration 90 nM)
Method in brief: as §1

[7] = system: THRa homodimer (NR concentration 90 nM)
Method in brief: as §1

[8] = system: VDR homodimer (NR concentration 270 nM)
Method in brief: as §1

Sequence	PBM binding z-score [1]	PBM binding z-score [2]	PBM binding z-score [3]	PBM binding z-score [4]	PBM binding z-score [5]	PBM binding z-score [6]	PBM binding z-score [7]	PBM binding z-score [8]
AGTCAAAGTTCACTAGCTAACGTAAGATTCAGCT	3.22	4.66	5.41	4.14	3.53	1.4	-0.145	3.78
CCTACTGGGCAAAGGTCATTGATCAGTCAAAGCA	4.39	6.27	4.92	1.48	6.88	3.05	0.287	2.31
AGTCAAAGTTCAGGACGAGGTAAGGTAAAGCACG	3.46	4.56	4.61	3.11	3.09	3.72	2.26	2.09
CCTGCTATGTCAATGGTCAGCTAAAGCAGCTCGC	0.33	0.00581	0.0986	0.386	-0.174	-0.688	-0.637	-0.777
ACTAACAGGCCAAGTTTGGGTCACTCAAACAAAG	2.55	2.88	2.24	0.278	0.882	2.73	1.26	0.351
ACTATTAGTTGAGATGAGGGCAACCGATAGGTTG	1.05	0.932	0.979	0.642	0.671	2.84	0.833	1.18
CCTTACGGGTCACTCCAGGTTATAGCATCGGAGT	3.23	4.39	4.35	1.5	4.36	4.89	0.826	1.69
TCTAGTGGGTCACGGAGGTCACACACGACGGGTA	4.95	6.73	7.18	1.53	7.69	4.26	2.34	6.17
TCTCGTAGATCAACAGGAGGTTAAGAAAGATCGA	0.63	0.917	0.145	0.538	1.01	0.902	-0.325	-0.382
TCTTGTAGATCATTAGAGGTTAAGAAAGTGCGCT	1.19	0.881	0.586	0.77	1.42	2.67	-0.124	0.446
CCTGCTAGGTCATGGTTAGCTAATCTACAGTATG	2.79	4.02	4.34	1.43	2.52	2.99	1.03	-0.043
ATGTGTAGGTTATCGGGTCATTCAGTTTGCGCAT	3.35	3.59	2.67	1.75	3.57	3.57	3.71	3.91
ATCGAAAGGTCGACGAGGGGAGTATACACCGTTT	2.53	4.16	4.01	1.29	4.27	2.18	-0.0563	0.446
TCTAGTTGGTCCCGGAGGTCACACACGACGGGTA	3.79	3.99	3.7	0.937	4.39	3.59	3.02	2.67

— the supplement of paper PMC6555819
